Assay results reported in PubChem BioAssay (NCATS).
Results filed as inconclusive are left out. Active and inactive are the calls of the source. Unless noted, calls follow the shape of the dose curve; as a rule, active = well fitted curve in the direction sought with a large enough effect; inconclusive = small, poorly fitted or top-dose-only effect, or another doubt; inactive = no such curve, though single readings can be large; an effect the other way counts as inactive or inconclusive.

What was measured:
[1] = biological target: Glucocorticoid receptor (Homo sapiens) (UniProt P04150); test: GR-GFP Redistribution (AID 450;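 active = compounds whose dose series gives a full or clear partial fitted curve of increased nuclear translocation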; also: potency is read from the fitted curve at half-maximal effect); details: U2OS GR-GFP nuclear translocation, laser cytometry, 2 h
[2] = biological target: Glucocorticoid receptor (Homo sapiens) (UniProt P04150); test: GR-EFC Redistribution (AID 451; calls by dose curve; also: potency is read from the fitted curve at half-maximal effect); details: CHO-K1 GR-EFC translocation, beta-gal luminescence, 2 h
How it was run: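 CHO-K1 cells expressing nuclear EA and GR-ED fragments of b-gal; compounds titrated up to 46 uM final, 2 h at 37 C. GR nuclear translocation read as complemented b-gal luminescence after 1 h RT detection.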

[3] = biological target: Mitogen-activated protein kinase 10 (Mus musculus) (UniProt Q61831); test: JNK3 AlphaScreen Assay (AID 530; active = well fitted curve in either direction with a large enough effect, not every such curve was filed as active;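 also: kinase came from lysate of stimulated human HepG2 cells; signal reports phosphorylation of biotinylated GST-cJun 1-79 at Ser73 with 10 µM ATP; % is scaled to controls: 0 for no effect and ±100 for the full control effect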); details: JNK3 lysate, c-Jun phosphorylation; series mostly up to 57.1 µM
How it was run: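 qHTS format: compounds tested as titrations against IL-1beta/TNF-alpha-activated HepG2 lysate JNK3 with biotin-GST-cJun substrate and 10 uM ATP at room temperature. Loss of anti-phospho-cJun AlphaScreen signal indicates inhibition.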

[4] = biological target: 3',5'-cyclic-AMP phosphodiesterase 4B (Homo sapiens) (UniProt Q07343); test: qHTS Assay for Inhibitors of PDE-IV (AID 607; active = well fitted activation curve with a large enough effect in the main read-out, with a control signal flat, not every such curve was filed as active; also: % of control where 0% means no effect); details: HEK293 ACTOne CNG channel cells, membrane potential fluorescence; series mostly up to 22.9 µM
How it was run: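 Cell-based read-out of cAMP via a modified cyclic nucleotide-gated channel and membrane potential dye (535/590 nm) in HEK293 cells expressing PDE4 endogenously. Compounds tested up to 22.9 uM final; 100 uM RO 20-1724 reference.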

[5] = biological target: DNA dC->dU-editing enzyme APOBEC-3G (Homo sapiens) (UniProt Q9HC16); test: qHTS for inhibitors of Vif-A3G interactions: Validation (AID 588379); details: Vif-A3G protein interaction assay; series mostly up to 46.1 µM; also: 0% is about no effect
How it was run: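 HeLa cells stably expressing Vif and A3G-eYFP, 700 cells/well, incubated overnight at 37 deg C, then exposed to compound overnight at 37 deg C. Inhibition of Vif-mediated degradation read as increased yellow fluorescence (Ex 488/Em 500-530) by laser-scanning cytometry.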

[6] = tested on: Zika virus NS2B-NS3 protease; test: Primary screen GU AMC qHTS for Zika virus inhibitors (AID 1347154); details: Zika NS2B-NS3 unlinked protease, AMC fluorogenic substrate; series mostly up to 54.1 µM;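 also: 0% = no-inhibitor control and -100% = no-enzyme control; nearly all actives have a fitted effect of over 70% in size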
How it was run: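 Unlinked Zika NS2B hydrophilic domain–NS3 protease complex at 25 nM in 10 mM Tris-HCl pH 8.0, 0.01% Tween 20, with an AMC peptide substrate. Fluorescence change (340/450 nm) over 15 min at room temperature, normalized to controls, fitted to 4-parameter Hill.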

[7] = biological target: Cytochrome P450 1A2 (Homo sapiens) (UniProt P05177); test: p450-cyp1a2 (AID 410; calls by dose curve; also: potency is read from the fitted curve at half-maximal effect;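 as to activity change, negative = inhibition: -100% = full effect of reference inhibitor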); details: recombinant CYP1A2, luciferin-ME demethylation, luminescence; series mostly up to 57 µM
How it was run: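 Inhibition was calculated relative to 57 uM furafylline (full inhibition). The reaction used human CYP1A2 at 20nM with Luciferin-ME at its Km, 100uM, driven by an NADPH-regenerating system for 60 min at room temperature.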

[8] = biological target: Cytochrome P450 3A4 (Homo sapiens) (UniProt P08684); test: qHTS Assay for Activators of Cytochrome P450 3A4 (AID 885); details: recombinant CYP3A4, Luciferin-PPXE luminescence, 60 min; series mostly up to 57.1 µM; also: nearly all actives have a fitted effect of over 65% in size
How it was run: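 Signal was normalized against complete inhibition by 57 uM ketoconazole. The reaction used 20nM CYP3A4 with 25uM Luciferin-PPXE, 10-min compound preincubation and a 60-min NADPH-supported step at RT.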

[9] = tested on: Zika virus NS2B-NS3 protease (linked construct); test: Primary screen NINDS Rhodamine qHTS for Zika virus inhibitors (AID 1347160); details: purified NS2B-NS3 protease, Rhodamine110 substrate fluorescence; series mostly up to 57.1 µM; also: nearly all actives have a fitted effect of over 55% in size; also: potency is read from the fitted curve at half-maximal effect; as to activity change, negative = inhibition: % is scaled to controls: 0 for no effect and ±100 for the full control effect
How it was run: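 In 10 mM Tris-HCl pH 8.0 containing 0.01% Tween 20, linked NS2B-NS3 protease (25 nM final) is exposed to test compounds for 15 min. Cleavage of 1.5 microM Rhodamine110 substrate is tracked by fluorescence over 15 min.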

[10] = OV-KATE Cancer Cell Toxicity qHTS against the NCATS CANVASS Library (AID 1347345); details: OV-KATE cells viability, CellTiter-Glo luminescence, 72 h; series mostly up to 38.3 µM; also: potency is read from the fitted curve at half-maximal effect
How it was run: (§1)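 Viability read-out: CellTiter-Glo luminescence after 72 h compound exposure at 37 °C/5% CO2. Cells plated at 1000/well, 4 h pre-incubation; 11-point titration. Bortezomib served as control.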

[11] = OV-SAHO Cancer Cell Toxicity qHTS against the NCATS CANVASS Library (AID 1347348); details: OV-SAHO viability, CellTiter-Glo luminescence, 72 h; series mostly up to 38.3 µM; also: nearly all actives have a fitted effect of over 55% in size; also: potency is read from the fitted curve at half-maximal effect
How it was run: as §1

[12] = COV-362 Cancer Cell Toxicity qHTS against the NCATS CANVASS Library (AID 1347352); details: COV-362 viability, CellTiter-Glo luminescence, 72 h; series mostly up to 38.3 µM; also: potency is read from the fitted curve at half-maximal effect
How it was run: (§2)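 qHTS cytotoxicity: compounds tested in 11 concentrations on 1000 seeded cells per well over 72 h; bortezomib served as control; signal from CellTiter-Glo luminescence.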

[13] = UWB1.289-WTBRCA1 Cancer Cell Toxicity qHTS against the NCATS CANVASS Library (AID 1347354); details: UWB1.289-WTBRCA1 viability, CellTiter-Glo luminescence, 72 h; series mostly up to 38.3 µM; also: potency is read from the fitted curve at half-maximal effect
How it was run: as §2

[14] = HEK293 24hr Apoptosis Induction qHTS against the NCATS CANVASS Library (AID 1347359); details: HEK293 caspase-3/7 activation, Caspase-Glo luminescence; series mostly up to 46.1 µM; also: 0% is about no effect
How it was run: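 HEK293 cells, 500 per well, exposed to an 11-point compound series for 24 hours at 37 degrees C. Caspase 3/7 activity read by Caspase-Glo luminescence (DEVD substrate) after 15 min at room temperature.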

[15] = HEK293 12hr Apoptosis Induction qHTS against the NCATS CANVASS Library (AID 1347361); details: HEK293 caspase-3/7 Caspase-Glo luminescence; series mostly up to 46.1 µM; also: 0% is about no effect
How it was run: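 HEK293 cells (500/well, DMEM + 10% FBS) were exposed to natural products across an 11-point series for 12 hours at 37 degrees C. Caspase-3/7 activity was then measured with DEVD luciferase luminescence after 15 min at room temperature.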

[16] = tested on: NAD(P)H diaphorase (Clostridium kluyveri); test: Diaphorse counterscreen qHTS: Assay Interference Panel against the NCATS CANVASS Library (AID 1347362); details: Diaphorase enzyme, resazurin to resorufin fluorescence; series mostly up to 57.5 µM; also: 0% is about no effect
How it was run: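 Clostridium kluyveri diaphorase in PBS + 0.01% Tween-20 preincubated 15 min with compounds. Resazurin and NADH then added for 5 min at room temperature in the dark; resorufin fluorescence read (ex 525, em 598).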

[17] = biological target: Luciferin 4-monooxygenase (Photinus pyralis) (UniProt P08659); test: Firefly luciferase counterscreen qHTS: Assay Interference Panel against the NCATS CANVASS Library (AID 1347363); details: purified firefly luciferase, luminescence inhibition, 5 min; series mostly up to 57.5 µM; also: 0% is about no effect
How it was run: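 Purified P. pyralis luciferase (0.04 ug/mL, 4x reagent) added to Tris-acetate buffer with 0.013 mM D-luciferin, 0.013 mM ATP and 13.3 mM Mg-acetate; compounds preincubated 15 min, then luminescence read after 5 min, RT.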

[18] = qHTS Assay for Lipid Storage Modulators (AID 1519; calls by dose curve; as to activity change, negative = inhibition: % is scaled to controls: 0 for no effect and ±100 for the full control effect); details: Drosophila S3 cells, BODIPY lipid droplet/cell ratio, laser cytometry, cells loaded with oleic acid
How it was run: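 Cells seeded at 5,000 per well were treated with compounds over a concentration series and loaded with oleic acid (400 uM, as added). Lipid droplet fluorescence (488 nm excitation, 500-530 nm channel) was read by laser-scanning cytometry and normalized to 20 uM Triacsin C.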

Chain of Glucocorticoid receptor (Homo sapiens) (P04150 whole entry, looked up, the tested form may be a part): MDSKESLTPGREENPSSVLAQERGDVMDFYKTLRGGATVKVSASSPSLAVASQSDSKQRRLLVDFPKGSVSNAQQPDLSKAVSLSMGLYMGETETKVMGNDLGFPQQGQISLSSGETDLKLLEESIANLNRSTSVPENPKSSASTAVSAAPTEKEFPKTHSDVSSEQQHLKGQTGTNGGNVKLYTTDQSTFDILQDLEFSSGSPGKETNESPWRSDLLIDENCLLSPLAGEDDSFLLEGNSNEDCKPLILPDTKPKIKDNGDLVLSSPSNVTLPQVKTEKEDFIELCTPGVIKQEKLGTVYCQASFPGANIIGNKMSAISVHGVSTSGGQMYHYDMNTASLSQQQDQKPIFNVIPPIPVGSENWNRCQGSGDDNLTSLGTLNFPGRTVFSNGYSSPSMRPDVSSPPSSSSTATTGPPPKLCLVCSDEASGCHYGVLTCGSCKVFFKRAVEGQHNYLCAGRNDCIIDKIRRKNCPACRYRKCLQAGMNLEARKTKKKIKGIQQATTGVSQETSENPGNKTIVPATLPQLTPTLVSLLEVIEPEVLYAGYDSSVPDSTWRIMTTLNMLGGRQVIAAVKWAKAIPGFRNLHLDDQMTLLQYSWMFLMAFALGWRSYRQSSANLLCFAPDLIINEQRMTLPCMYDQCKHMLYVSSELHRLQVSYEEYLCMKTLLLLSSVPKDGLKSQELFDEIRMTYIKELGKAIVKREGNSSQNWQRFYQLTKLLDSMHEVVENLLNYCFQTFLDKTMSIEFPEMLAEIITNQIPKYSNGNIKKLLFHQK
Chain of 3',5'-cyclic-AMP phosphodiesterase 4B (Homo sapiens) (Q07343 whole entry, looked up): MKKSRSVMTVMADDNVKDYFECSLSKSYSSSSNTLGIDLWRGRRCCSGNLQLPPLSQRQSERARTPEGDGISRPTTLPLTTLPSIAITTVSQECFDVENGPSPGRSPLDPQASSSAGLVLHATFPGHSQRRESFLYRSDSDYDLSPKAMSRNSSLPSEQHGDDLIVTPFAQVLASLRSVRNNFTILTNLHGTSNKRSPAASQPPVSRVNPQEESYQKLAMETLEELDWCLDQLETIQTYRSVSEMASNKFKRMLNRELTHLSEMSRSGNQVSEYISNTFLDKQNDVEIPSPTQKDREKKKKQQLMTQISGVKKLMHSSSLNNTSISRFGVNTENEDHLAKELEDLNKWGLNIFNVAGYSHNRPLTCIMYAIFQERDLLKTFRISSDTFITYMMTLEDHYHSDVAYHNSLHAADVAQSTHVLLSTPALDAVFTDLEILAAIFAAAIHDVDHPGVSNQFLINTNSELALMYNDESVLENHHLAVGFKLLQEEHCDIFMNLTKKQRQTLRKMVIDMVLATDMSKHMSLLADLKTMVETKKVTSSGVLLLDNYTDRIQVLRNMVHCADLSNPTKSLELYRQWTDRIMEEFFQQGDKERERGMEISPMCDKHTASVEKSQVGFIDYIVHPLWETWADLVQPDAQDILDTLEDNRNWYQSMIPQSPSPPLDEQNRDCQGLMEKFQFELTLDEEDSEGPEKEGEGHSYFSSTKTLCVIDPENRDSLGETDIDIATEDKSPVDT
Chain of DNA dC->dU-editing enzyme APOBEC-3G (Homo sapiens) (Q9HC16 whole entry, looked up): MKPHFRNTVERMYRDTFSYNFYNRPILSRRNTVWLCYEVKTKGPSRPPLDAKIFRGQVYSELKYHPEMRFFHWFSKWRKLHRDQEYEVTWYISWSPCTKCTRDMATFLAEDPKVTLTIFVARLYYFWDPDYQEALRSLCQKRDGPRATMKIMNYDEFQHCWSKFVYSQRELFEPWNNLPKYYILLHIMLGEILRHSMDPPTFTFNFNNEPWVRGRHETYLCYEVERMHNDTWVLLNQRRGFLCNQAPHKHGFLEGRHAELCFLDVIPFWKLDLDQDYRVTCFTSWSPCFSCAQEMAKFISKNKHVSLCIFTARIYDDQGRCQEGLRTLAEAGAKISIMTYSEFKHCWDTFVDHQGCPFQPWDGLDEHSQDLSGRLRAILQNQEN
Chain of Cytochrome P450 1A2 (Homo sapiens) (P05177 whole entry, looked up): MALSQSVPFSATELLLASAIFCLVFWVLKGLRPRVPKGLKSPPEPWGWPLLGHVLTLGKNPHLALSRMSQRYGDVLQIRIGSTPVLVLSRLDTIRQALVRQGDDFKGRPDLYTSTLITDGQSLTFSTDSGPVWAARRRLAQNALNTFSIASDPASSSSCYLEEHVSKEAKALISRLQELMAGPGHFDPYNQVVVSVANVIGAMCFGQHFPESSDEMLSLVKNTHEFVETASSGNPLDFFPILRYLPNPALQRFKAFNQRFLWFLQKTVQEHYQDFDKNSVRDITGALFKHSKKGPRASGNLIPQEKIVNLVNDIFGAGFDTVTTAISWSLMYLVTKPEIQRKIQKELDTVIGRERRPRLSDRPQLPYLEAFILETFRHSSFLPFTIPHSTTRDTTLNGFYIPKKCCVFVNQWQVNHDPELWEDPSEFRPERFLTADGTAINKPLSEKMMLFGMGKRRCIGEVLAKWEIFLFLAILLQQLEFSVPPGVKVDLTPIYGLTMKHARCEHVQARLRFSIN
Chain of Luciferin 4-monooxygenase (Photinus pyralis) (P08659 whole entry, looked up): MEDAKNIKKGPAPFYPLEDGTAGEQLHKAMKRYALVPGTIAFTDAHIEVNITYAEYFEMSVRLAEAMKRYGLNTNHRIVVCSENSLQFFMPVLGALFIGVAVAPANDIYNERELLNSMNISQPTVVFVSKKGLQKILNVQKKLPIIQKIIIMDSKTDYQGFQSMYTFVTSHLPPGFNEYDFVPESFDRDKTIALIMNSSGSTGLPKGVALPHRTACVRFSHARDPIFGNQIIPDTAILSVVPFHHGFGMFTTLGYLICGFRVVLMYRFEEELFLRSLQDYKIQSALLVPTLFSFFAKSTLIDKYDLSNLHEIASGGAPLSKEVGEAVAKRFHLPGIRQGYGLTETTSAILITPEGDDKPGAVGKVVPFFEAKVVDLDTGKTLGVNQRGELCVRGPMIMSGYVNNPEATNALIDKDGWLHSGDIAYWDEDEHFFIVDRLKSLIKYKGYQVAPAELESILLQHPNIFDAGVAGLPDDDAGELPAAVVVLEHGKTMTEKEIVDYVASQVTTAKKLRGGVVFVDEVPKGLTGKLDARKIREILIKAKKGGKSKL
Chain of Cytochrome P450 3A4 (Homo sapiens) (P08684 whole entry, looked up): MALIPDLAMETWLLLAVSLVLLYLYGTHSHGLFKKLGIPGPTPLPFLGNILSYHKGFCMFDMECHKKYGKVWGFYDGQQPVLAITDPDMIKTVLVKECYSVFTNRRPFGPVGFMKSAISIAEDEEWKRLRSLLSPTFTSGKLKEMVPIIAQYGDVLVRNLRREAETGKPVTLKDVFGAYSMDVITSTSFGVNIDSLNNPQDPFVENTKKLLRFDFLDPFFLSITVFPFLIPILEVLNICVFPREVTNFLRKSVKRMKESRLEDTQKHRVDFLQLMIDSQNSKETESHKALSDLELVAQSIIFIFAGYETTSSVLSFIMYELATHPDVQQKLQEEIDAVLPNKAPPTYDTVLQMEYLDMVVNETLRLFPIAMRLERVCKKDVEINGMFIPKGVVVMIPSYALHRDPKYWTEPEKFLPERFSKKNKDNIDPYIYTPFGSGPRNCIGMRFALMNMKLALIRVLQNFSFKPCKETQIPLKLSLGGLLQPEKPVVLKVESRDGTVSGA

O[C@@H](Cc1ccncc1)C(Cl)(Cl)Cl
inactive: Potency [1] > 46 µM | Potency [2] > 46 µM | outcome [3] | Potency [4] | Potency [5] | Potency [6]

CC1(C)N(O)C(c2ccc(C(=O)O)cc2)=[N+]([O-])C1(C)C
active: Potency [7] 31.6 µM
inactive: Potency [2] > 46 µM | outcome [3] | Potency [5] | Potency [6]

O=C(O)c1ccccc1-c1c2cc(Br)c(=O)cc-2oc2[c]([Hg])c(O)c(Br)cc12
active: Potency [7] 15.8 µM
inactive: Potency [2] > 20.6 µM | outcome [3] | Potency [4] | Potency [8]

CC(=O)N[C@H]1CCN2CCC[C@H]12
inactive: Potency [9] | Potency [10] | Potency [11] | Potency [12] | Potency [13] | Potency [14] | Potency [15] | outcome [16] | outcome [17]

NC[C@H](CC(=O)O)c1ccc(Cl)cc1
12.8%: max response ([18]; measured here: cell count channel max response)
inactive: Potency [2] > 46 µM | outcome [3] | Potency [4] | activity change, negative = inhibition ([18]; at 57.5 µM (top of the series)) 2.02% | Potency [5] | Potency [6]
19.1%: max response ([18]; measured here: lipid channel max response)

CC(C)[C@@]1(NC(=O)[C@H]2CC3c4cccc5[nH]cc(c45)C[C@H]3N(C)C2)O[C@@]2(O)C3CCCN3C(=O)[C@@H](Cc3ccccc3)N2C1=O (some centres not stated)
inactive: Potency [6]

CNCCc1ccc(O)cc1
inactive: Potency [9] | Potency [10] | Potency [11] | Potency [12] | Potency [13] | Potency [14] | Potency [15] | outcome [16] | outcome [17]

N[C@H](Cc1o[nH]c(=O)c1Cl)C(=O)O
inactive: Potency [7] | Potency [1] > 46 µM | Potency [2] > 46 µM | outcome [3] | Potency [4] | Potency [5] | Potency [6]

CO[C@@H](/C=C/CC/C=C/C(=O)O)[C@@H](O)[C@H](C)[C@@H](O)/C(C)=C/[C@H](C)C(=O)CCCC1CC(=O)NC(=O)C1
inactive: Potency [9] | Potency [10] | Potency [11] | Potency [12] | Potency [13] | Potency [14] | Potency [15] | outcome [16] | outcome [17]

CO[C@@H](/C=C/CC/C=C/C(=O)O)[C@@H](O)[C@H](C)/C=C(\C)[C@@H](O)[C@H](C)C(=O)CCCC1CC(=O)NC(=O)C1
inactive: Potency [9] | Potency [10] | Potency [11] | Potency [12] | Potency [13] | Potency [14] | Potency [15] | outcome [16] | outcome [17]

O=C(c1ccccc1O)c1[nH]c(Cl)c(Cl)c1-n1c(C(=O)c2ccccc2O)cc(Cl)c1Cl
inactive: Potency [14] | Potency [15] | outcome [16] | outcome [17]
active: Potency [9] 2.47 µM | Potency [10] 5.94 µM | Potency [11] 2.11 µM | Potency [12] 2.11 µM | Potency [13] 13.3 µM
